Screens (PubChem)
NTMT1 inhibitor: blocks human N-terminal methyltransferase 1 activity. actives 2.5% (n = 59,000). Potency, µM (titrated, usually from 114 µM), for inactives: at the top dose activity change, negative = inhibition, usual class: inhibitors. NTMT1 MTase-Glo SAH luminescence, purified enzyme. Q9BV86;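 note: potency is the fitted concentration of half-maximal effect; plate controls were DMSO vehicle for no effect and no enzyme for full effect; nearly all actives have a fitted effect of over 65% in size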
p53null 39C kill: kills p53 null cells at the nonpermissive temperature; H1299 p53-null (neo) cells, 39C, ATPlite viability, 24 h; Potency, µM (top dose mostly 46.1 µM), without a hit: top-dose activity, negative = cell killing, actives largely listed as cytotoxic; actives 0.97% (n = 55,000); AID 904;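 note: potency is the fitted concentration of half-maximal effect; 0% = DMSO only and -100% = full killing by 100 µM tamoxifen; nearly all actives have a fitted effect of over 50% in size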
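H1299 lung cancer cells, p53-null (H1299-neo) or expressing p53 A138V (H1299-p53A138V), were plated overnight at 37C, then exposed to compounds at up to 46 uM for 24 hr at 39C. Viability was read by ATP-based luminescence.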
OvCa metastasis: inhibitors of ovarian cancer cell adhesion and invasion in omental model | actives 0.1% (n = 46,000) | SKOV3ip1-GFP adhesion/invasion on 3D omental model, fluorescence | AID 1963576 | Potency, µM (series often up to 45.8 µM), inactives show at the highest dose activity change, negative = inhibition, hits mostly inhibitors;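 note: potency is the fitted concentration of half-maximal effect; plate controls were DMSO wells for no effect and tomatine positive control wells for full effect; nearly all actives have a fitted effect of over 65% in size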
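qHTS, 4-pt dose (0.36-46 umol/L); SKOV3ip1-GFP, 1,200 cells/well, no FBS; primary omental fibroblast/mesothelial co-culture 48 h pre-grown; 2 h RT + 16 h 37 C; PBS wash, 4% PFA; GFP count 488/509 nm.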
p53null 32C kill: selectivity test: cytotoxicity in p53 null cells, permissive temperature. H1299-neo p53 null cells, ATP luminescence, 24 h, 32C. Potency, µM (highest dose often 46.1 µM), inactives show at the highest dose activity change, negative = cytotoxicity, most hits filed as cytotoxic. actives 0.62% (n = 55,000). AID 903;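 note: potency is the fitted concentration of half-maximal effect; 0% = DMSO only and -100% = full killing by 100 µM tamoxifen; nearly all actives have a fitted effect of over 55% in size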
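Luminescent ATP readout gave cell viability of p53-null H1299-neo cells after a 24 h compound exposure at the permissive 32C. Titrations ran up to 46 uM, and AC50s were fitted with the standard Hill equation.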
GALC G270D up: enhancers of human galactocerebrosidase G270D mutant activity in cells; Potency, µM (doses to about 57.5 µM), hits mostly activators; actives 0.1% (n = 45,000); AID 1159614; 145M-Twi-hGALC-G270D cells, HMU-beta-Gal fluorescence, 48 h; P54803; note: potency is the fitted concentration of half-maximal effect; 0% is about no effect; nearly all actives have a fitted effect of over 65% in size
Target sequence (P54803 whole entry G286D): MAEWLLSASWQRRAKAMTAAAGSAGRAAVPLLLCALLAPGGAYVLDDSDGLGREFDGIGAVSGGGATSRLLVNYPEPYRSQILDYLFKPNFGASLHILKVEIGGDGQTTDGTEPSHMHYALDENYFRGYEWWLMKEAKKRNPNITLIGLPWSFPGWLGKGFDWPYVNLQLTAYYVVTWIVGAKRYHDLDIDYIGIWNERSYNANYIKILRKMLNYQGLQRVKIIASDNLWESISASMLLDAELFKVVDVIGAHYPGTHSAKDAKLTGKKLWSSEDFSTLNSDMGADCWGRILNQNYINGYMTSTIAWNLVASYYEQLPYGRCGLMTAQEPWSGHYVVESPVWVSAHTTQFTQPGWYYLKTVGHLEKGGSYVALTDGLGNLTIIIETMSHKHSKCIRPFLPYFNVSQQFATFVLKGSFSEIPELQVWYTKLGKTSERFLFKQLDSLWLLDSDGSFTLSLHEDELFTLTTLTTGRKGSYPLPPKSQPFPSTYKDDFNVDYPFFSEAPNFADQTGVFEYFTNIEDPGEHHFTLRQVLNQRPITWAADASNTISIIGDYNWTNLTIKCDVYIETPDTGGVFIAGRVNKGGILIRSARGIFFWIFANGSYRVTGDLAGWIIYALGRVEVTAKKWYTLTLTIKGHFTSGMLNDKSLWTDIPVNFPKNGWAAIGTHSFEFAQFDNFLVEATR
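qHTS, 1536-well; 145M-Twi-hGALC-G270D cells (WT line also made) in DMEM/F12 + 10% FBS; compound incubation on live cells; HMU-β-gal 0.1 mM final, pH 5.2, NaTC; carbonate stop; fluorescence increase = enhanced residual activity.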
DRV1 agonist: agonists of human resolvin D1 receptor DRV1 (GPR32) | actives 2.5% (n = 48,000) | AID 1346428 | activation, % at 76.9 µM | CHO-K1 GPR32 beta-arrestin PathHunter luminescence, 90 min; zero percent set by DMSO-only wells;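 active = activation of at least 60% and not above a set upper limit, about 1 call in 100 departs from these limits; inconclusive = activation of 40% to 60%, or above that upper limit; inactive = activation under 40%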; note: 0% is about no effect
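GPR32 activation in stably transfected CHO-K1 cells, detected as beta-arrestin recruitment by enzyme-fragment complementation. Compound exposure: 90 min, 37 °C.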
Active calls of the source: *; i = inactive; ? = inconclusive; / = not tested or not shown; ! = not confirmed by another sample; [ ] = dose if it differs, or a comment. Compounds with a hit are over-represented: about 4% of the library has one in this group of screens. Unless noted, calls come from the whole dose curve; as a rule, active = well fitted curve in the direction sought with a large enough effect; inconclusive = small, poorly fitted or top-dose-only effect, or another doubt; inactive = no such curve, though single readings can be large; an effect the other way counts as inactive or inconclusive.

SMILES	NTMT1 inhibitor	p53null 39C kill	OvCa metastasis	p53null 32C kill	GALC G270D up	DRV1 agonist
COC(=O)C1=C(C)NC(c2ncc(F)cc2F)=N[C@@H]1c1ccc(F)cc1Cl	19.2%	/	/	/	/	/
COc1cc(O)c(C(CC(=O)N2CCCC(C(F)(F)F)C2)c2ccc3c(c2)OCO3)c(OC)c1 (stereo unspecified)	9.5%	/	/	/	/	/
CC(C)[C@@H](C)/C=C/[C@@H](C)[C@H]1CC[C@H]2C3=CC=C4C[C@@H](O)CC[C@]4(C)C3=CC[C@]12C	-7.5%[57.5 µM]	/	/	/	/	/
CC(=O)Nc1ccc(Cl)cc1C(=O)c1ccc[nH]1	5.3%	/	/	/	/	/
CCOC(=O)c1csc(-n2nc(-c3ccc(F)c(F)c3)c(Cc3ccc(S(N)(=O)=O)cc3)c2N)n1	-3.6%	/	/	/	/	/
Cc1ccc(S(=O)(=O)Nc2cccc(-c3ccc(N4CCC(C)CC4)nn3)c2)s1	/	15.8µM*	0.9%	12.6µM*	/	2.1
COc1ccc(-c2nc(CN3CCC(C(=O)NCCCN4CCN(c5ccccc5F)CC4)CC3)c(C)o2)cc1OC	-18.0%	-29.7%	7.08µM*	-17.5%	i	-28.6
CCS(=O)(=O)N1CCc2cc(C(=O)N3CCN(c4cccc(C(F)(F)F)c4)CC3)ccc21	-0.7%	-5.1%	-7.5%	-3.7%	i	64.7*
Cc1cc(C)cc(N(CC(=O)Nc2ccc(C)cc2Cl)S(=O)(=O)c2c(C)[nH]c(=O)[nH]c2=O)c1	19.4%	-27.3%	-2.2%	-11.4%	i	78.6*
COc1ccc(-c2c(-c3cc(C(=O)O)ccn3)ncn2C)cc1	33.0%[57.5 µM]	/	/	/	/	/
O=C(O)[C@@H]1C[C@H]2C[C@@H](CCc3nn[nH]n3)CC[C@H]2CN1	-2.9%[57.5 µM]	/	/	/	/	/
COc1cc(O)c(C(CC(=O)N2CCC(c3ccccc3)CC2)c2ccc(C)cc2)c(OC)c1 (stereo unspecified)	2.4%[228 µM]	/	/	/	/	/
CC1CCC(C(=O)Nc2ccc([S+](=O)([O-])Nc3nccs3)cc2)CC1 (stereo unspecified)	21.7%	/	/	/	/	/
Cc1ccc(-c2nccc(=O)n2CC(=O)N(C)C(C)c2ccco2)cc1 (stereo unspecified)	-2.9%	/	/	/	/	/
Cc1cc(NS(=O)(=O)CCNC(=O)Cc2ccc(Cl)c(Cl)c2)no1	1.4%	/	/	/	/	/
CCCCC(C)(C)[C@H](O)C=C[C@H]1[C@H](O)CC(=O)[C@H]1CC=CCCCC(=O)O	50.1µM*	/	-15.4%	/	/	/
O=C(NC1CCCc2c1cnn2-c1ccc(F)cc1F)c1ccccc1 (stereo unspecified)	79.4µM*!	/	/	/	/	/
O=C(CCS(=O)(=O)c1cccs1)Nc1ccc(C(=O)Nc2cccc(Cl)c2)cc1	8.5%	-3.6%	6.9%	-15.3%	i	65.3*
Clc1cccc(-c2ccc3ncnc(NCc4cccs4)c3c2)c1	-23.0%	/	/	/	/	/
CCc1ccc(NC(=O)CSc2nnc3[nH]c(=O)cc(-c4ccccc4)n23)cc1	-5.1%	?	2.7%	2.51µM*	i	-12.7
O=C(O)c1ccccc1C(=O)Nc1ccc(-c2ccccc2)cc1	8.57µM*!	/	9.5%	/	/	/
CC(C)(O)c1ccc2c(c1)C(=O)C[C@H]1[C@](C)(C(=O)O)CCC[C@]21C	13.7%[29.8 µM]	/	/	/	/	/
COc1ccc(/C=C/C(=O)Nc2ccccc2C(=O)O)cc1OC	24.7%[57.5 µM]	/	/	/	/	7.3
Cc1ccc(-n2ccnc(NCCc3ccc(S(N)(=O)=O)cc3)c2=O)cc1C	-5.5%	-2.4%	-1.4%	-7.0%	i	95.2*
CC(=O)c1cccc(NC(=O)CCS(=O)(=O)c2ccc(Br)s2)c1	13.9%	-11.6%	-2.3%	-2.0%	i	12.6
SMILES	NTMT1 inhibitor	p53null 39C kill	OvCa metastasis	p53null 32C kill	GALC G270D up	DRV1 agonist
COc1ccc(-c2nc3c4ccccc4n(CC(=O)N4CCN(c5ccc(F)cc5)CC4)c(=O)n3n2)cc1	89.1µM*	-14.0%	-13.0%	-9.4%	i	10.2
CSc1nn(Cc2cccc(Cl)c2)c(N(C(C)=O)C(C)=O)c1S(=O)(=O)c1ccccc1	-3.6%	-8.1%	9.8%	-8.7%	i	76.1*
COc1cccc(CNC(=O)Cn2c(=O)oc3cc(S(=O)(=O)N4CCC(C)CC4)ccc32)c1	-8.2%	-6.9%	i	21.5%	i	12.4
CC1Cc2ccccc2N1C(=O)Cc1nc(N2CCOCC2)cc(=O)[nH]1 (stereo unspecified)	0.8%	/	/	/	/	/
Cc1ccccc1CN1C(=O)C(O)(CC(=O)c2cccc(Br)c2)c2ccccc21 (stereo unspecified)	-0.2%	31.6µM*	i	?	i	-15.4
CCOC(=O)N[C@@H]1CC[C@@H]2[C@@H](C1)C[C@H]1C(=O)O[C@H](C)[C@H]1[C@H]2/C=C/c1ccc(-c2cccc(F)c2)cn1	26.1%	/	/	/	/	/
Cc1ccccc1Nc1c(-c2ccc(N3CCOCC3)cc2)nc2ccccn12	-10.7%	0.316µM*	-6.1%	1.58µM*	i	-26.5
C=C1C(=O)OC2/C=C(\CO)CC/C=C(\C=O)C(OC)C(OC(=O)C(C)CC)C12 (stereo unspecified)	12.9%[29.8 µM]	/	/	/	/	/
Cc1ccc(OC(=O)c2cc(-c3ccc4c(c3)OCCO4)on2)cc1C	15.3%	25.1µM*	i	?	i	1.3
COc1cc(Cl)c(C)cc1NC(=O)CSc1ncc(S(=O)(=O)c2ccc(C(C)(C)C)cc2)c(=O)[nH]1	17.8µM*	3.0%	-2.0%	16.0%	i	-10.1
Cc1ccc(NC(=O)Cn2c(=O)ccc3cc(S(=O)(=O)N4CCC(C)CC4)ccc32)cc1C	4.7%	14.3%	10.6%	?	i	70.0*
Cc1ccc(C)c(NS(=O)(=O)c2ccc3c4c(cccc24)C(=O)N3)c1	44.7µM*	?	i	?	i	11.2
Cc1ccc(CNC(=O)Cc2ccc(NC(=O)N3CCSc4ncccc43)cc2)cc1	-7.6%	-2.8%	-9.8%	-13.0%	i	7.6
NS(=O)(=O)c1ccc(Cc2c(-c3cccc(-c4ccccc4)c3)nn(-c3nc(C(=O)O)cs3)c2C2CC2)cc1	25.1µM*	/	/	/	/	/
COc1ccc2c(C)c(CCC(=O)NCCc3ccc(OC)c(OC)c3)c(=O)oc2c1	/	-4.5%	-9.7%	-2.8%	/	68.2*
CC(C)CC(=O)OC[C@H]1O[C@@](COC(=O)CC(C)C)(O[C@H]2O[C@H](CO)[C@@H](O)[C@H](O)[C@H]2O)[C@@H](OC(=O)CC(C)C)[C@@H]1OC(=O)CC(C)C	-0.9%[12.6 µM]	/	/	/	/	/
CN1CCN(c2ccc(Nc3nc(-c4ccncc4)nc4ccccc34)cc2F)CC1	22.4µM*	/	/	/	/	/
O=C(Nc1ccc2nc(SCc3ccccc3)sc2c1)c1ccccc1F	-2.7%	-15.9%	-4.3%	-6.1%	i	26.6
COC(=O)c1scc(-c2ccc(C)cc2)c1S(=O)(=O)Nc1c(C)cc(C)cc1C	-1.9%	-1.2%	0.3%	1.5%	i	-0.7
